In PubChem BioAssay (NCATS):
Records with an inconclusive call do not appear. The source made the active and inactive calls. The call rests on the fitted dose curve.

Each molecule was assayed against Peroxisome proliferator-activated receptor delta (Homo sapiens) (UniProt Q03181) (assay: qHTS assay for small molecule agonists of peroxisome proliferator-activated receptor delta signaling (AID 588534)). Conditions: HEK293T PPARdelta-UAS-bla, beta-lactamase ratio, 18 h; series mostly up to 76.7 µM.
Summary of the method: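 Fluorescence from CCF4 substrate cleavage by beta-lactamase reporter, read 2 hrs at RT, measured agonist activity. Compounds were tested with 18 hrs exposure at 37 C. Concentration-response data fitted to Hill equation.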

Chain of Peroxisome proliferator-activated receptor delta (Homo sapiens) (Q03181 whole entry, looked up): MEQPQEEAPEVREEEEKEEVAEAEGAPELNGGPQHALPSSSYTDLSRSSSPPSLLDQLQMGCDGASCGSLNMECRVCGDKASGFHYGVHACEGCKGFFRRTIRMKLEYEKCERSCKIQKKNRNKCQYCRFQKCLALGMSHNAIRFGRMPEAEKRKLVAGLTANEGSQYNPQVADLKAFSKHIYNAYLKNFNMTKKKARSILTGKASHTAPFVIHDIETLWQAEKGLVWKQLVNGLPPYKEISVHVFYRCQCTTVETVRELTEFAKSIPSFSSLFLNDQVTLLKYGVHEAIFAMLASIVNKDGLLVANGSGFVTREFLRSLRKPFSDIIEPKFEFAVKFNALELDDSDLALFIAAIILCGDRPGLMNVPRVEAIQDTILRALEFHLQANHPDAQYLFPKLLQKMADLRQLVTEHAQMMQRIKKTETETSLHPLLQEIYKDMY

Row | Compound | outcome
1 | CCC(O)OCCCOC (configuration not stated) | inactive
2 | COC(=O)c1ccccc1 | inactive
3 | Nc1ccc2c(c1)C(=O)c1ccccc1C2=O | inactive
4 | CC1=CC(=O)CC(C)(C)C1 | inactive
5 | CC(C)(O)C(=O)O | inactive
6 | NC(=O)c1ccc([N+](=O)[O-])cc1 | inactive
7 | Clc1cc(Cl)cc(Cl)c1 | inactive
8 | CCCCCCCCCCCCCCCCCC#N | inactive
9 | OC1CCCCC1 | inactive
10 | C=Cc1cccc(C)c1 | inactive
11 | COCC(=O)O | inactive
12 | CC=C(Cl)Cl | inactive
13 | CO[Si](OC)(OC)c1ccccc1 | inactive
14 | CC(C)N(C)C | inactive
15 | CC(=O)OCc1ccco1 | inactive
16 | C[C@H]1C[C@H]2[C@@H]3CCC4=CC(=O)C=C[C@]4(C)[C@@]3(F)[C@@H](O)C[C@]2(C)[C@@]1(O)C(=O)CO | inactive
17 | CC(C)CCCCOC(=O)c1ccccc1C(=O)OCCCCC(C)C | inactive
18 | O=[N+]([O-])C(CO)(CO)CO | inactive
19 | COC(=O)CCSCCC(=O)OC | inactive
20 | C=CC(C)(O)CCCC(C)CCCC(C)CCCC(C)C (configuration not stated) | inactive
21 | CC(=O)c1ccc([N+](=O)[O-])cc1 | inactive
22 | O=C(O[C@@H](C(=O)O)[C@@H](OC(=O)c1ccccc1)C(=O)O)c1ccccc1 | inactive
23 | C=C(C)C(=O)OCCOC(=O)C(=C)C | inactive
24 | CC(=O)Nc1ccc(C)cc1 | inactive
25 | Cc1cc(-c2ccc(N=Nc3cc(S(=O)(=O)O)c4ccccc4c3N)c(C)c2)ccc1N=Nc1cc(S(=O)(=O)O)c2ccccc2c1N | inactive
26 | C=C(C)C(=O)OCCC[Si](OC)(OC)OC | inactive
27 | CCOCCOCCOCC | inactive
